Molecules are shown by their SMILES.

The nature of this experiment: compounds binding Alexa647 anti-His antibody – biochemical, small-molecule microarray, 635 nm fluorescence, artefact control for SMM control protein annotation, primary screen (AID 1128).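 Further: score merges feature fluorescence with signal-to-noise for each printed compound spot.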 As to conditions: higher = more signal.
`CO[C@@H]1COC(=O)[C@@H]2CCCN2C(=O)[C@@H](C)COC(=O)[C@H](COCc2ccccc2)NC(=O)CC=C[C@H]1C`: the composite z-score came to 0.284. The result for `C#CCCCON=C1C[C@@H](O)[C@@H](O)[C@@H]2[C@@H]3C(=O)N([C@@H](C)c4ccccc4)C(=O)[C@@H]3CC[C@H]12` reads 0.449; that for `COCCCNC(=O)[C@@]1(C)c2ccccc2C(=O)N(Cc2ccc(OC(F)(F)F)cc2)[C@H]1c1ccc(CO)cc1`, -0.95. `C=COC[C@H]1CN2[C@@H](CC[C@@H](C)[C@@H]2c2ccc(Br)cc2)C(=O)O1` gave a composite z-score of 1.25. `CC(CCN1CCCCc2nc(C)c(C)cc21)=NOC(C)CN1CCCc2nc(C)c(C)cc21` (stereo unspecified) showed a composite z-score of -0.756.

`CC(C)=NOCc1ccc(-c2cc(-c3ccccc3)no2)cc1`: the composite z-score stood at 0.0906. The compound `CCc1cc2c(nc1CC)CCN(CCC(C)=NOC[C@@H](O)[C@H]1O[C@@H]3OC(C)(C)O[C@@H]3[C@H]1O)C2` came in with a composite z-score of 0.29. On to `COc1cccc([C@H]2Oc3ccc(OC)cc3C(=NO[C@H](C)c3cn([C@@H]4COC[C@H]4O)nn3)[C@@H]2O)c1`, for which the composite z-score was 0.899. `O=C(NN=C1C[C@@H](O)[C@@H](O)[C@@H]2[C@@H]3C(=O)N(c4ccc(F)cc4F)C(=O)[C@@H]3CC[C@@H]12)OCc1ccccc1` registered a composite z-score of 0.419. The compound `CCOC(=O)[C@H](Cc1ccccc1)NC(=O)CCC1CC(OC(=O)NCc2ccc3c(c2)OCO3)CC2(CCCC(COC(=O)NCc3cccc(C(F)(F)F)c3)O2)O1` (stereo partly specified) showed a composite z-score of 1. In turn, `C[C@@H](c1ccccc1)N1C(=O)[C@H]2[C@H]3[C@H](O)C=CC(=O)[C@@H]3CC[C@H]2C1=O` returned a composite z-score of 0.299.

Values taken from PubChem BioAssay.
